This is a sample that favours compounds with a hit; in the whole collection about 6.2% have one here.
HT1080 IDH1KD tx: toxicity to HT-1080 IDH1 knockdown cells (counter line). HT-1080 IDH1 knockdown viability, ATP luminescence, 48 h. Potency, µM (doses to about 46.1 µM), inactives show at the top dose activity, negative = toxicity, actives largely listed as cytotoxic. hit rate 2% among 360,000. AID 686971;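 further: 0% = DMSO wells and -100% = cell-free medium wells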
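Luminescent ATP read-out (CellTiter-Glo, 10 min at room temperature) after 48 h compound exposure at 37 °C gave viability of IDH1-knockdown HT-1080 cells. Activity was normalised to DMSO and cell-free wells, then fitted as concentration-response curves.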
HT1080-NT tox: kills 2HG-producing HT-1080-NT fibrosarcoma cells | HT-1080-NT fibrosarcoma viability, CellTiter-Glo ATP luminescence, 48 h | Potency, µM (doses to about 46.1 µM), inactives show at the highest dose activity, negative = less viability, hits mostly cytotoxic | hit rate 1.6% among 360,000;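 further: NT is the 2HG producing partner of a matched IDH1 knockdown line; 0% = DMSO-treated cells and -100% = media-only wells without cells; nearly all actives have a fitted effect of over 55% in size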
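Viability by CellTiter-Glo luminescence after 48 h compound exposure at 37C of HT-1080-NT cells (750/well, RPMI, 5% FBS). % activity scaled between DMSO wells and medium-only wells, then curve-fitted and categorized by curve class.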
KB-3-1 tox: kills parental KB-3-1 adenocarcinoma cells; KB-3-1 viability, CellTiter-Glo ATP luminescence, 72 h; hit rate 1.4% among 400,000; Potency, µM (doses to about 46.1 µM), most hits filed as cytotoxic; further: on the % scale 0 is the no-effect control and ±100 the full control effect; nearly all actives have a fitted effect of over 60% in size
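72 h, 37 °C compound treatment of KB-3-1 parental cells; CellTiter-Glo added, 10 min, luminescence read. Data corrected against DMSO-only plates and normalized before curve fitting.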
S2 tox: reduces viability in counter-screen for ATXN expression inhibitors; Potency, µM (top dose mostly 56.7 µM), actives largely listed as cytotoxic; hit rate 0.49% among 400,000; S2 cells (HEK-293 line with an ATXN2-luciferase reporter) viability, CellTiter-Fluor protease fluorescence, 24 h; further: nearly all actives have a fitted effect of over 40% in size
KB-V1 MDR tox: kills drug-selected multidrug resistant KB-V1 cells. hit rate 3.4% among 400,000. KB-V1 MDR cells viability, CellTiter-Glo, 72 h. Potency, µM (top dose mostly 46.1 µM), usual class: cytotoxic; further: on the % scale 0 is the no-effect control and ±100 the full control effect; nearly all actives have a fitted effect of over 60% in size
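Potencies derive from concentration-effect curves fitted to normalized luminescence (CellTiter-Glo) of KB-V1 cells treated for 72 h at 37 degrees C in phenol-red-free DMEM containing 10% FBS.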
ATXN2 expr inh: inhibitors of ATXN2 expression. HEK-293 ATXN2-luciferase reporter, luminescence, 24 h. Potency, µM (highest dose often 57 µM), without a hit: at the highest dose activity change, negative = inhibition, most hits filed as inhibitors. hit rate 0.72% among 360,000; further: on the % scale 0 is the no-effect control and ±100 the full control effect; nearly all actives have a fitted effect of over 55% in size
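qHTS (up to 57 uM final) was run with 24 h compound exposure of reporter cells at 37 °C. Each well was multiplexed: SteadyGlo luminescence measured ATXN2-luciferase expression after a fluorogenic Gly-Phe-AFC viability readout (25 uM final).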
An asterisk follows results filed as active. The call rests on the fitted dose curve; in most records, active means well fitted curve in the direction sought with a large enough effect; inconclusive means small, poorly fitted or top-dose-only effect, or another doubt; inactive means no such curve, though single readings can be large; an effect the other way counts as inactive or inconclusive. Potency means the concentration at half of the fitted maximal effect.

Screening Cc1ccc(NC(=O)C(=O)NCC(c2cccnc2)N2CCN(C)CC2)cc1C (stereo not given) returned KB-3-1 tox inactive, S2 tox inactive, KB-V1 MDR tox inactive and ATXN2 expr inh -6%.
`CC1CCCC(C)N1C(=C(Cl)Cl)C(=C1SCCS1)[N+](=O)[O-]` (stereo not given) gave HT1080 IDH1KD tx -29%, HT1080-NT tox -25%, KB-3-1 tox 26µM*, S2 tox inactive, KB-V1 MDR tox inconclusive and ATXN2 expr inh -37%.
CC(=O)c1ccc(NS(=O)(=O)c2ccc(Br)s2)cc1 was read as KB-3-1 tox inactive, S2 tox inactive, KB-V1 MDR tox inactive and ATXN2 expr inh 24%.
For CC1=C(C(=O)N(C(C)C)C(C)C)CC(CC(=O)NCC2CCCCC2)C(=O)N1Cc1ccc(C(C)(C)C)cc1 (stereo not given) the results were HT1080 IDH1KD tx 23µM*, HT1080-NT tox inconclusive and KB-V1 MDR tox inactive.
`Cc1ccccc1-c1nc(CS(=O)(=O)CC(=O)Nc2cccc(C(F)(F)F)c2)c(C)o1` gave KB-3-1 tox inactive, S2 tox inactive, KB-V1 MDR tox inactive and ATXN2 expr inh -14%.
For NC(=O)c1sc2nc(-c3ccccc3)ccc2c1N the results were HT1080 IDH1KD tx 24%, HT1080-NT tox 27%, KB-3-1 tox inconclusive and KB-V1 MDR tox 5.8µM*.
CCOCCCn1c(SCC(=O)NCc2ccccc2)nc2c(sc3ccccc32)c1=O was read as KB-3-1 tox inactive, S2 tox inactive, KB-V1 MDR tox inactive and ATXN2 expr inh 14%.
Screening CCN(CC)C(=O)C1CCC(CNS(=O)(=O)c2cccc3cccnc23)CC1 (stereo not given) returned HT1080 IDH1KD tx -3%, HT1080-NT tox 0%, KB-3-1 tox inactive, S2 tox inactive, KB-V1 MDR tox inactive and ATXN2 expr inh 0%.
`Cc1ccc(CNc2ncnc3sc(C(=O)N4CCC[C@H]4C(N)=O)c(C)c23)o1` gave S2 tox inactive.
Screening CSc1nnc(CCNC(=O)/C=C/c2cccc(F)c2)n1-c1ccc(F)cc1 returned S2 tox inactive.
For CN1CCN(Cc2nnc(-c3ccccc3)o2)CC1 the results were HT1080 IDH1KD tx 12%, HT1080-NT tox 9%, KB-3-1 tox inactive, S2 tox inactive and KB-V1 MDR tox inactive.
For O=S1(=O)c2ccc(Br)cc2N2CCC[C@H]2CN1Cc1ccccc1 the results were HT1080 IDH1KD tx 5.8µM*, HT1080-NT tox inconclusive, KB-3-1 tox inconclusive, S2 tox inactive, KB-V1 MDR tox 5.2µM* and ATXN2 expr inh -15%.
Screening O=C1/C(=C/c2ccccc2O)SC(=S)N1Cc1cccnc1 returned HT1080 IDH1KD tx 3%, HT1080-NT tox 7%, KB-3-1 tox 3.3µM*, S2 tox 16µM*, KB-V1 MDR tox inconclusive and ATXN2 expr inh 28µM*.
`CCOC(=O)N1CCN(C(=O)/C(=C/c2ccccc2OC)NC(=O)c2ccccc2)CC1` gave HT1080 IDH1KD tx 9%, HT1080-NT tox 0%, KB-3-1 tox inactive, S2 tox inactive, KB-V1 MDR tox 7.3µM* and ATXN2 expr inh 0%.
Cc1ccc(C(C)C)c(OCCCn2c(=O)oc3ccc(C)cc32)c1 was read as KB-3-1 tox inactive and KB-V1 MDR tox inconclusive.
`COc1ccc(-n2nnnc2SCC(=O)Nc2nc3c(s2)CCCC3)cc1` gave HT1080 IDH1KD tx 18µM*, HT1080-NT tox -21%, KB-3-1 tox inactive, S2 tox inconclusive, KB-V1 MDR tox inactive and ATXN2 expr inh -36%.
For COc1ccccc1C(C[N+](=O)[O-])c1c[nH]c2ccccc12 (stereo not given) the results were HT1080 IDH1KD tx inconclusive, HT1080-NT tox 15µM*, KB-3-1 tox inconclusive, S2 tox inconclusive, KB-V1 MDR tox inconclusive and ATXN2 expr inh inconclusive.
Screening Cc1ccccc1NNC(=O)C(=O)NNc1ccccc1C returned HT1080 IDH1KD tx 18µM*, HT1080-NT tox -7%, KB-3-1 tox inconclusive, S2 tox inactive and KB-V1 MDR tox inactive.
For Cc1noc(C)c1COC(=O)c1cc(C)n(-c2ccccc2)c1C the results were HT1080 IDH1KD tx -18%, HT1080-NT tox 5%, KB-3-1 tox inconclusive, S2 tox inactive, KB-V1 MDR tox 7.3µM* and ATXN2 expr inh 48%.
Screening CCOC(=O)c1ccc(NC(=O)N2CCN(Cc3cccc(F)c3)CC2)cc1 returned HT1080 IDH1KD tx inconclusive, HT1080-NT tox -28%, KB-3-1 tox inactive, S2 tox inactive, KB-V1 MDR tox 18µM* and ATXN2 expr inh 22%.
For Cc1ccc(-c2cnc3c(Cl)c(C)nn3c2)cc1 the results were HT1080 IDH1KD tx -26%, HT1080-NT tox -8%, KB-3-1 tox inconclusive, S2 tox inactive, KB-V1 MDR tox 12µM* and ATXN2 expr inh inconclusive.
`COCCn1c(SCC(=O)N2CCc3ccccc3C2)nc2cc(Cl)ccc2c1=O` gave HT1080 IDH1KD tx 25%, HT1080-NT tox 10%, KB-3-1 tox inconclusive, S2 tox inconclusive, KB-V1 MDR tox 1.8µM* and ATXN2 expr inh -8%.
`Cc1nc(CSc2nnc(Nc3cccc(C)c3C)s2)cs1` gave HT1080 IDH1KD tx 13%, HT1080-NT tox 18%, KB-3-1 tox inactive, S2 tox inactive, KB-V1 MDR tox 18µM* and ATXN2 expr inh 5%.
Screening O=C(CSc1nc2ccc([N+](=O)[O-])cc2[nH]1)NC1CCCCC1 returned HT1080 IDH1KD tx inconclusive, HT1080-NT tox inconclusive, KB-3-1 tox inconclusive, S2 tox inactive, KB-V1 MDR tox inactive and ATXN2 expr inh -30%.
O=C(CN1C(=O)c2ccccc2S1(=O)=O)c1ccc(OC(F)F)cc1 was read as HT1080 IDH1KD tx 5%, HT1080-NT tox 1%, KB-3-1 tox inactive, S2 tox inactive, KB-V1 MDR tox inactive and ATXN2 expr inh 2µM*.
Screening CC1(C)SCCN(S(=O)(=O)c2ccc(OCC#CCO)cc2)[C@@H]1C(=O)NO returned ATXN2 expr inh -14%.

Screening data from PubChem BioAssay.
